Hit rate of the full screen: of about 69,000 compounds, about 8,600 (12%) showed an effect of 50% or more. The full list was thinned out, with strong results kept by preference.
These compounds were tested on Plasmodium berghei (assay: Screen against P. berghei liver stage (PbLuc), transformed with Luciferase, at 10uM). Details: tested at 10 uM.
Format: functional, HepG2

SMILES	INHIBITION [%]
CCn1nc(CC(C)C)cc1C(=O)NCCS(=O)(=O)N(C)C	7.25
CNc1cc(N2CCCC2CNCc2cccc(C(N)=O)c2)ncn1 (stereo unspecified)	39.5
CNCc1ccc([C@@H]2CN(C(C)=O)C[C@H]2C(N)=O)cc1	-2.46
CCNC(=O)CN1CCN(Cc2nc3c(F)cccc3n2CC)CC1	30.85
Cc1ccc(CN(CC(=O)N2CCOC(C)C2)C2CC2)cc1 (stereo unspecified)	-59.4
CS(=O)(=O)c1nccn1Cc1ccc(C(N)=O)cc1	19.2
CS(=O)(=O)N1C[C@H]2CCCN(Cc3nccs3)[C@H]2C1	33.4
Cc1ccc(C(=O)N(C)Cc2cc(C)on2)cn1	21.5
COc1ccccc1-c1cc(C(=O)N2CCCC2)c2cnn(C)c2n1	44.1
Cc1nc(COCC2CN(C(=O)N(C)C)Cc3nccn3C2)cs1 (stereo unspecified)	45.4
Cc1cnn(C2CCN(Cc3ccccc3)C2)c1N (stereo unspecified)	56.1
Cc1ccc(C)c(CS(=O)(=O)CC(=O)NCCCOC(C)C)c1	-2.19
CNc1cc(C2CN(C(=O)c3cnn(C)c3)CCO2)nc(C)n1 (stereo unspecified)	25.8
CC(C)c1ncncc1C(=O)NCCN1CCCC1	29
Cc1ccc(CN2CCC3(CCCN(Cc4ccc(F)c(F)c4)C3)C2)o1 (stereo unspecified)	54.7
Cc1ccccc1CN(Cc1ccncc1)CC(C)C	21.5
O=C(CSc1nnc[nH]1)NCc1cccs1	-95.7
Cc1nc(COC[C@@H]2CC[C@H]3NCC[C@H]3O2)cs1	55.6
NC(=O)c1cc(C2CCCN(CCCOc3ccc(F)cc3)C2)n[nH]1 (stereo unspecified)	14.22
CN(CC1CC1)S(=O)(=O)c1ccc(C(F)(F)F)cc1C#N	47.2
CCN(CC)S(=O)(=O)c1ccc(CNC(=O)N2CCC(C#N)CC2)cc1	45.7
Cc1cc(CNc2ccc(C(F)(F)F)cc2)no1	30.4

SMILES	INHIBITION [%]
Cc1nn2cnnc2c(C)c1CCC(=O)Nc1nnc(C2CC2)s1	-31.1
COc1ccc(C2=CCN(C(=O)C3CCC3)CC2)cc1	-6.44
COCC(=O)N1C[C@@H](OCc2ccncc2)[C@@H]2OCCC[C@@H]21	35.8
CC(NC(=O)NCCCn1cncn1)c1ccc2c(c1)OCCO2 (stereo unspecified)	21.8
CN(C)CCN(Cc1ccc(C#N)cc1)C(=O)c1ccn(C)c(=O)c1	8.38
Cc1cc(C)n(CC(=O)NC(Cc2ccsc2)c2ccccn2)c(=O)n1 (stereo unspecified)	54
Cc1cccc(C(C)C)c1NC(=O)NCCN(C(C)C)C(C)C	56
c1cncc(-c2noc(CCNc3ncnc4c3CCNCC4)n2)c1	19.4
CCn1ncc2[nH]c(-c3cc(OC)c(OC)cc3OC)nc21	26.5
CN(C)Cc1nn(C)c2c1CCN(C(=O)c1cccnc1)C2	17.4
CC(=O)N1CCC2(CCN(C(=O)c3ccc(F)c(C(F)(F)F)c3)CC2)C1	6.6
O=C(Cc1cccs1)Nc1cnn(C2CCOCC2)c1	71.3
OCC1CCC2(CC1)CN(Cc1ccccn1)Cc1ccccc1O2 (stereo unspecified)	21
Cc1c(C)n(Cc2ccccn2)c2nc3c(c(N)c12)CCCCCC3	49.7
COCCCN1CCc2cncnc2C1	40.3
CC(C)(C)CN1CCCC(c2nccnc2Nc2cnccn2)C1 (stereo unspecified)	51.7
CC(C)(C)c1nc(CNC2CCN(S(C)(=O)=O)CC2)cs1	20.6
COc1cc(NCC(c2ccccn2)N(C)C)ncn1 (stereo unspecified)	53.6
O=c1[nH]c(-c2ccncc2)ncc1-c1ccnc(NC2CCCCC2)n1	1.11
CC(Oc1ccccc1)C(=O)N1CCCN(Cc2nccn2C)CC1 (stereo unspecified)	54.4
O=C(Nc1cccnc1-n1cc(Cl)cn1)C1CCCC1	48
CN1CCOCC12CCN(c1nncs1)CC2	-7.24

SMILES	INHIBITION [%]
Cc1cnn(C2CN(c3nc(-c4ccncc4)nc4c3CCC4)C2)c1	44.3
CCn1ccc(C(=O)Nc2ccc3c(c2)C(C)(C)C(=O)N3C)n1	40
CN1CCC(Cc2cnc(CNC(=O)Cc3cccc(F)c3)cn2)CC1	26.75
CC(C)NC(=O)C1CN(C(=O)Nc2ccc(F)cc2)CC12CCOCC2 (stereo unspecified)	14.8
CN(C)C(=O)CN1C[C@H]2CC[C@@H](C1)N(C(=O)CCn1cncn1)C2	56.8
O=C(N1CCCC1)N1CCC[C@]2(C[C@@H](OCc3ccncc3)CO2)C1	53.9
Cc1nc(C)n(C2CCCN(C(=O)c3cscn3)C2)n1 (stereo unspecified)	60.2
Cc1n[nH]cc1C(=O)N1CCCC(n2nnc3cc(F)ccc32)C1 (stereo unspecified)	21
COCCC(Cc1cccc(Br)c1)C(N)=O (stereo unspecified)	25.3
CS(=O)(=O)N1CCc2[nH]nc(Cc3cccs3)c2C1	0.472
Cc1nnc2ccc(N3CCN(Cc4nccn4C)CC3)nn12	43.4
Cn1ccnc1C1(O)CCN(C(=O)Cc2ccccc2)CC1	7.635
CNC(=O)c1cn[nH]c1C1(C)CCCN(CC2(O)CCCCC2)C1 (stereo unspecified)	29.2
CC(C)c1cc(C(=O)N2CCCC(c3cc(=O)nc4n3CCC4)C2)no1 (stereo unspecified)	18.4
COCCN1CCC(CNC(=O)C2(c3cc(C)cc(C)c3)CC2)CC1	26.5
OC1(CNC2CCN(c3ccccn3)CC2)CCc2ccccc21 (stereo unspecified)	7.31
Cc1ccccc1OC1(C(=O)O)CCN(C(=O)CCc2ccco2)CC1	39.3
Cc1nc(C2CCCN2C(=O)CN(C)Cc2ccccc2)no1 (stereo unspecified)	34
CC(C)c1nc2n(n1)CC(NCc1nnc(C(C)C)o1)CC2 (stereo unspecified)	18.9
Cc1cc(CN2CC[C@H]3C(=O)N(c4ccccc4)CCO[C@H]3C2)no1	-33.5
CO[C@H]1CN(Cc2cc(F)ccc2F)CC[C@@]12CCCO2	-9.27
CC(C)(C)c1n[nH]cc1CN1CCc2nc3ccsc3c(=O)n2CC1	50.6
